Test results from PubChem BioAssay (Tox21).
Several values for one entry are separate records, joined by “and”; a condition that tells them apart may be missing. Identical values can stand only once. Results filed as inconclusive are left out. More than one record can exist for a structure, and the calls need not agree. Activity calls are given as the source filed them. Unless noted, the call rests on the fitted dose curve; in most records, active means well fitted curve in the direction sought with a large enough effect in the repeat runs; inconclusive means weak or mixed curves; inactive means no such curve, though single readings can be large; an effect the other way counts as inactive or inconclusive.

Legend:
[1] = A CellTox Green Cytotoxicity Assay to monitor cytotoxicity in HepG2 cells - 8 hour (AID 1224890); further: nearly all actives have a fitted effect of over 45% in size
Procedure, shortened: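 Real-time, homogeneous cytotoxicity readout: dead-cell DNA staining by CellTox Green in HepG2 monolayers, fluorescence measured at timed intervals up to 40 h of continuous compound exposure.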

[2] = qHTS assay to identify small molecule antagonists of the estrogen receptor alpha (ER-alpha) signaling pathway using the BG1 cell line in the presence of 0.1 nM 17-beta-estradiol - cell viability counter screen (AID 1259241); further: nearly all actives have a fitted effect of over 40% in size
Procedure, shortened: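 Following 5 days in phenol red-free medium with charcoal-stripped serum, VM7Luc4E2 cells received test compounds alongside 0.1 nM 17beta-estradiol (final) at 37C for 22 hr. Live cells were then quantified via protease-substrate fluorescence.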

[3] = qHTS assay to identify small molecule antagonists of the androgen receptor (AR) signaling pathway using the MDA cell line in the presence of 0.5 nM R1881 - cell viability counter screen (AID 1259242); further: nearly all actives have a fitted effect of over 45% in size
Procedure, shortened: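 Cytotoxicity toward MDA-kb2 cells is measured by CellTiter-Fluor live-cell protease fluorescence after 16 hr compound exposure at 37C in the presence of 0.5 nM R1881 stimulator.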

[4] = biological target: Androgen receptor (Homo sapiens) (UniProt P10275); experiment: qHTS assay to identify small molecule antagonists of the androgen receptor (AR) signaling pathway using the MDA cell line in the presence of 0.5 nM R1881 (AID 1259243); further: nearly all actives have a fitted effect of over 50% in size
Androgen receptor (Homo sapiens), sequence (P10275 whole entry, looked up): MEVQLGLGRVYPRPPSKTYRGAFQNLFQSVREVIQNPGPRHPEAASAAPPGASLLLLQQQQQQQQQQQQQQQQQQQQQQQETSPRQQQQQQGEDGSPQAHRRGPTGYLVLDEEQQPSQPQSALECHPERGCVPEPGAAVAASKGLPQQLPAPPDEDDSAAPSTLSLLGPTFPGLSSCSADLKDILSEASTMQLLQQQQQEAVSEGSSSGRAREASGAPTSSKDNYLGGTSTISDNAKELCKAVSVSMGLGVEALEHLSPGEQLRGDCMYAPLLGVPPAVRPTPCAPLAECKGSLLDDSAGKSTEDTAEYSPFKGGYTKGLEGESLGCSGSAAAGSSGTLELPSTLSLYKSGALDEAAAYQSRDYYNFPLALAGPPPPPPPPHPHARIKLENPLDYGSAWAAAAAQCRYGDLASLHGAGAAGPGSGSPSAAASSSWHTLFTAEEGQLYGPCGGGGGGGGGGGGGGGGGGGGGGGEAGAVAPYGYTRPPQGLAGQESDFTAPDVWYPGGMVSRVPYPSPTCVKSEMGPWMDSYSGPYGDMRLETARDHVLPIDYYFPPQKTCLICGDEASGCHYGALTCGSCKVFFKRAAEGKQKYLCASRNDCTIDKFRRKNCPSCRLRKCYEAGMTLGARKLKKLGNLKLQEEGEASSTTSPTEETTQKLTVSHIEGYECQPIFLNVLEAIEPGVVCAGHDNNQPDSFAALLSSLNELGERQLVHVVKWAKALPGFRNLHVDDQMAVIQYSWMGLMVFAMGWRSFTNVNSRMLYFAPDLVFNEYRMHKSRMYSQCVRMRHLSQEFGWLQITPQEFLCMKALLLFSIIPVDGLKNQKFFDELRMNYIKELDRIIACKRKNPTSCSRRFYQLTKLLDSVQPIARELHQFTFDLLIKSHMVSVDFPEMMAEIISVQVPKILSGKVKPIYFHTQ
Procedure, shortened: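 Steps: seed MDA-kb2 cells, incubate 5 hr at 37C; pin-transfer compounds in DMSO; add R1881 to 0.5 nM final; incubate 16 hr; add ONE-Glo, wait 30 min at room temperature; read luminescence.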

[5] = qHTS assay to identify small molecule phospholipidosis (PLD) inducers (AID 1259344; active means well fitted curve in the direction sought with a large enough effect; an effect the other way counts as inactive or inconclusive)
Procedure, shortened: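 HepG2 cells on collagen I, attached 4 h at 37 C, were co-treated with compound and LipidTOX Red dye for 24 h at 37 C, then fixed with paraformaldehyde plus Hoechst 33342 and imaged by high-content microscopy for phospholipid accumulation.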

[6] = qHTS assay to identify small molecule HDAC inhibitors (AID 1259364); further: top concentration of the series differs between compounds; nearly all actives have a fitted effect of over 45% in size
Procedure, shortened: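 Homogeneous cell-based luminescent assay of endogenous class I/II HDAC activity; HCT-116 cells, 2 h compound exposure, 30 min HDAC-Glo development at RT.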

[7] = qHTS assay to identify small molecule HDAC inhibitors - cell viability counter screen (AID 1259365); further: series mostly up to about 92 µM; nearly all actives have a fitted effect of over 50% in size
Procedure, shortened: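 HCT-116 wild-type, overnight attachment; 2hr drug exposure, 37C; CellTiter-Glo luminescent ATP readout after 30min RT.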

[8] = qHTS assay to identify small molecule agonists of the sonic hedgehog signaling (Shh) pathway - cell viability counter screen (AID 1259366); further: nearly all actives have a fitted effect of over 50% in size
Procedure, shortened: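 Compounds in DMSO were pin-transferred onto 3T3 Gli1-Luc cells that had settled 4hr; plates then stood 24hr at 37C and 5% CO2. One hour before the end, CellTiter-Fluor was added and fluorescence recorded.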

[9] = qHTS assay to identify small molecule antagonists of the sonic hedgehog signaling (Shh) pathway - cell viability counter screen (AID 1259367); further: nearly all actives have a fitted effect of over 55% in size
Procedure, shortened: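 NIH/3T3-derived Gli1-Luc reporter cells (2,000 per well) rested 4 hr at 37 C, then received DMSO compounds plus conditioned medium. After 23 hr of treatment, CellTiter-Fluor was added for 1 hr at 37C and fluorescence read.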

[10] = qHTS assay to identify small molecule agonists of the sonic hedgehog signaling (Shh) pathway (AID 1259368; calls by dose curve;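 further: NIH/3T3-derived 3T3Gli1-Luc cells carrying a stable Gli1-driven firefly luciferase reporter; series mostly up to about 92 µM; nearly all actives have a fitted effect of over 15% in size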)
Procedure, shortened: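 Steps: seed 3T3 Gli1-Luc cells, incubate 4 hr at 37 C, pin-transfer compounds in DMSO alongside a positive control, incubate 24 hr, add luciferase detection reagent, wait 30 min at room temperature, read luminescence.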

[11] = biological target: Estrogen receptor beta (Homo sapiens) (UniProt Q92731); experiment: qHTS assay to identify small molecule agonists of the estrogen receptor beta (ER-beta) signaling pathway (AID 1259377; active means well fitted activation curve with a large enough effect in the signal ratio in the repeat runs, not every such curve was filed as active; the % refers to the signal ratio)
Estrogen receptor beta (Homo sapiens), sequence (Q92731 whole entry, looked up): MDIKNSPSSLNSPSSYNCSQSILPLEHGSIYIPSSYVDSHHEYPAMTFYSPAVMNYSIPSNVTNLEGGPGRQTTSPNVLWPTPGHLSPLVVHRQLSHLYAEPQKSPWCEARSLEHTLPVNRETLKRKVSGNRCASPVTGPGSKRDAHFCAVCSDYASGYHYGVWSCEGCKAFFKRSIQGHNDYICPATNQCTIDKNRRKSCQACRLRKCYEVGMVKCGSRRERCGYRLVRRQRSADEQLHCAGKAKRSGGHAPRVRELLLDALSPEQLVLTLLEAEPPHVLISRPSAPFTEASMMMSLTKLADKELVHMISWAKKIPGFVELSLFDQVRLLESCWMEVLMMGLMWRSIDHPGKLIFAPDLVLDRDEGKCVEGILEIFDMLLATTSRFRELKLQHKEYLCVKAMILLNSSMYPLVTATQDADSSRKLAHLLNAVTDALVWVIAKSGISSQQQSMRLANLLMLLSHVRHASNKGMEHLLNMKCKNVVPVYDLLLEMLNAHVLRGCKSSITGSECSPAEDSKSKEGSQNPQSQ
Procedure, shortened: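 qHTS in ER-beta-UAS-bla HEK293T cells: 6 hr settling, then 16 hr compound at 37C, then LiveBLAzer substrate 2 h at RT before fluorescence reading.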

[12] = biological target: Estrogen receptor beta (Homo sapiens) (UniProt Q92731); experiment: qHTS assay to identify small molecule antagonists of the estrogen receptor beta (ER-beta) signaling pathway (AID 1259378; active means well fitted inhibition curve with a large enough effect in the signal ratio in the repeat runs, not every such curve was filed as active; the % refers to the signal ratio)
Procedure, shortened: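 ER-beta-UAS-bla HEK293T (GripTite) cells in 2% charcoal-stripped FBS medium were preincubated 6 hr at 37C, dosed with compound, then stimulated with 1 nM E2 (final) for 16 hr; beta-lactamase reporter read by B/G FRET fluorescence after 2 hr substrate loading.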

[13] = qHTS assay to identify small molecule agonists of the androgen receptor (AR) signaling pathway in the presence of an antagonist - cell viability counter screen (AID 1259379); further: nearly all actives have a fitted effect of over 25% in size; further: potency means the concentration at half of the fitted maximal effect
Procedure, shortened: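 Fluorescence from CellTiter-Fluor, added after 15 hr and read 1 hr later, gave cell viability. Cells were MDA-kb2 exposed to compounds (15 concentrations) in the presence of 3.0uM nilutamide at 37C, 0% CO2.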

[14] = qHTS assay to identify small molecule agonists of the estrogen receptor beta (ER-beta) signaling pathway - cell viability counter screen (AID 1259380); further: nearly all actives have a fitted effect of over 30% in size; further: potency means the concentration at half of the fitted maximal effect
Procedure, shortened: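 Same-well viability counter screen. Cells: ER-beta-UAS-bla HEK293T, plated 6 hr before compound, in 2% charcoal-stripped FBS. Compound exposure 16 hr, 37C; viability by CellTiter-Glo luminescence after 30 min at room temperature.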

[15] = biological target: Androgen receptor (Homo sapiens) (UniProt P10275); experiment: qHTS assay to identify small molecule agonists of the androgen receptor (AR) signaling pathway in the presence of an antagonist (AID 1259381; calls by dose curve; further: nearly all actives have a fitted effect of over 15% in size)
Procedure, shortened: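 Cells are MDA-kb2 (human breast carcinoma, MMTV-luc, AR/GR responsive). Nilutamide is present at 3.0uM final throughout; compounds are added at 15 concentrations and incubated 16hr at 37C before ONE-Glo luminescence detection.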

[16] = qHTS assay to identify small molecule antagonists of the estrogen receptor beta (ER-beta) signaling pathway - cell viability counter screen (AID 1259382); further: series mostly up to about 92 µM; nearly all actives have a fitted effect of over 55% in size
Procedure, shortened: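 Following a 6 hr plating period, HEK293T cells carrying a UAS-driven beta-lactamase reporter under ER-beta control received compounds and 1nM E2 (final). After 16 hr at 37C and 2 hr substrate loading, CellTiter-Glo luminescence indicated viability.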

[17] = qHTS assay to identify small molecule agonists or antagonists of the thyroid stimulating hormone receptor (TSHR) signaling pathway - wild type cell line counter screen (AID 1259384; calls by dose curve)
Procedure, shortened: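 Wild-type HEK293 cells were plated 18 h at 37 C/5% CO2, pin-dosed with compound plus Ro20-1724 medium, held 30 min at room temperature, then given cAMP-d2 and anti-cAMP-cryptate; fluorescence was read after 1 h. Fifteen concentrations, triplicate.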

[18] = qHTS assay to identify small molecule antagonists of the sonic hedgehog signaling (Shh) pathway (AID 1259369; calls by dose curve; further: nearly all actives have a fitted effect of over 45% in size; further: potency means the concentration at half of the fitted maximal effect)
Procedure, shortened: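 Inhibition of Shh signalling is measured as reduced Gli1-response-element firefly luciferase output in an NIH/3T3-derived stable reporter clone stimulated with conditioned medium for 24hr.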

[19] = biological target: Estrogen receptor (Homo sapiens) (UniProt P03372); experiment: qHTS assay to identify small molecule antagonists of the estrogen receptor alpha (ER-alpha) signaling pathway using the BG1 cell line in the presence of 0.1 nM 17-beta-estradiol (AID 1259244); further: nearly all actives have a fitted effect of over 50% in size; further: potency means the concentration at half of the fitted maximal effect
Estrogen receptor (Homo sapiens), sequence (P03372 whole entry, looked up): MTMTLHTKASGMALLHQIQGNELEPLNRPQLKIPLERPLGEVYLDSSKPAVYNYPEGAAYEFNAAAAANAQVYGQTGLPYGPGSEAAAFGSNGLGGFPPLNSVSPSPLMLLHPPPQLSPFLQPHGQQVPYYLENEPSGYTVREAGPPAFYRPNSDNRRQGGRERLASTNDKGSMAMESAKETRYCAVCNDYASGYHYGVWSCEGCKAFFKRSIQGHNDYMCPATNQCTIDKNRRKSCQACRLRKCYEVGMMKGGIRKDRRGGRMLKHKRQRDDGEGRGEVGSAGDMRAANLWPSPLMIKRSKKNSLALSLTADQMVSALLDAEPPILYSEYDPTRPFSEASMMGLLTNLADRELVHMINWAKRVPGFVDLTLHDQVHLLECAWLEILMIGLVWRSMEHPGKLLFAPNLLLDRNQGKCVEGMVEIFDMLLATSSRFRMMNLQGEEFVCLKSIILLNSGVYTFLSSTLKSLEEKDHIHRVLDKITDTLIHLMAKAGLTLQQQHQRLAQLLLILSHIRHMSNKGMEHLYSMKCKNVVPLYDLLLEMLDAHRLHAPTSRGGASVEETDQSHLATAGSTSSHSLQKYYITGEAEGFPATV
Procedure, shortened: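 After 5 days in hormone-depleted medium (charcoal-stripped serum, no phenol red), VM7Luc4E2 cells were seeded, incubated 24 h, then co-treated with compound and 0.1 nM (final) estradiol for 22 h before luminescence detection.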

[20] = biological target: Estrogen receptor (Homo sapiens) (UniProt P03372); experiment: qHTS assay to identify small molecule agonists of the estrogen receptor alpha (ER-alpha) signaling pathway in the presence of an antagonist (AID 1259383; calls by dose curve; further: nearly all actives have a fitted effect of over 15% in size; further: potency means the concentration at half of the fitted maximal effect; on activation: top concentration of the series differs between compounds)
Procedure, shortened: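 Cells are hormone-deprived for 5 days (charcoal-stripped FBS, no phenol red), plated for 24hr, spiked with 10.0nM ICI-182,780, then dosed at 15 concentrations. After 22hr at 37C, ONE-Glo luminescence reports ERE-luciferase activity.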

Measured: Potency

C[C@@H]1O[C@@H](OC[C@H]2O[C@@H](Oc3c(-c4ccc(O)c(O)c4)oc4cc(O)cc(O)c4c3=O)[C@H](O)[C@@H](O)[C@@H]2O)[C@H](O)[C@H](O)[C@H]1O
not listed: [18] | [19] | [20]
inactive: all other assays above

CCCCC(CC)COC(=O)/C=C\C(=O)OCC(CC)CCCC (stereo not given)
not listed: [5] | [19] | [20]
inactive: all other assays above

CCCCOCCOCCOC(=O)CCCCC(=O)OCCOCCOCCCC
not listed: [4] | [5] | [15]
inactive: all other assays above

CCCCCCCCCC(=O)O
not listed: [11] | [12] | [19] | [20]
inactive: all other assays above

OCC1CCCO1 (stereo not given)
not listed: [5] | [17]
inactive: all other assays above

c1ccc2ccccc2c1
not listed: [4] | [11] | [12] | [15]
inactive: all other assays above

CCCCCCOC(C)=O
inactive and 30.6 µM (active): [14]
not listed: [4] | [5] | [11] | [12] | [15]
inactive: all other assays above

NCc1cccc(CN)c1
not listed: [4] | [5] | [13] | [15]
inactive: all other assays above

CC[Si](OC(C)=O)(OC(C)=O)OC(C)=O
not listed: [4] | [5] | [11] | [12] | [15]
inactive: all other assays above

S=c1nc[nH]c2nc[nH]c12
active: [14] 7.51 µM and 3.35 µM
not listed: [4] | [12] | [15] | [16]
inactive: all other assays above

CC1Cc2ccccc2N1NC(=O)c1ccc(Cl)c(S(N)(=O)=O)c1 (stereo not given)
not listed: [4] | [15]
inactive: all other assays above

CCc1ccccc1O
19.2 µM (active) and inactive: [19]
not listed: [4] | [5] | [15]
inactive: all other assays above

CCC(=O)O
not listed: [4] | [11] | [12] | [15] | [17] | [18]
inactive: all other assays above

O=C1O[C@H](CO)[C@@H](O)[C@H](O)[C@H]1O
not listed: [4] | [15] | [18]
inactive: all other assays above

CC(=O)Nc1ccc(C(=O)O)cc1
not listed: [4] | [15] | [18]
inactive: all other assays above

CC(C)(CO)COC(=O)C(C)(C)CO
not listed: [5] | [18]
inactive: all other assays above

CCOC(=O)[C@H](CCc1ccccc1)N[C@@H](C)C(=O)N1Cc2ccccc2C[C@H]1C(=O)O
not listed: [4] | [9] | [15] | [17] | [18]
inactive: all other assays above

CCCCC(CC)C(=O)OCCOCCOCCOC(=O)C(CC)CCCC (stereo not given)
not listed: [5]
inactive: all other assays above

Clc1cc(Cl)c(Cl)cc1Cl
not listed: [4] | [5] | [15] | [17] | [18]
inactive: all other assays above

CC(C)(C)C1CCC(O)CC1 (stereo not given)
not listed: [4] | [5] | [15]
inactive: all other assays above

CCCCC/C=C\C/C=C\CCCCCCCC(=O)OC
inactive and 48.6 µM (active): [14]
inactive and 24.3 µM (active): [18]
not listed: [4] | [5] | [15]
inactive: all other assays above

NC(=O)/N=N/C(N)=O
not listed: [4] | [5] | [15] | [17]
inactive: all other assays above

Cc1cc(=O)[nH]c(C(C)C)n1
not listed: [5] | [11]
inactive: all other assays above

COCC(C)O (stereo not given)
not listed: [4] | [5] | [11] | [12] | [15]
inactive: all other assays above

COCC(=O)O
1.25 µM (active) and inactive: [18]
not listed: [4] | [5] | [15]
inactive: all other assays above

OC[C@@H](O)[C@@H](O)[C@H](O)[C@@H](O)CO
not listed: [4] | [5] | [11] | [12] | [15]
inactive: all other assays above

Cn1c([N+](=O)[O-])cnc1COC(N)=O
not listed: [4] | [15] | [17]
inactive: all other assays above

CCc1ccc(O)cc1
not listed: [5] | [19] | [20]
inactive: all other assays above

O=S(=O)(O)CCS
not listed: [4] | [15]
inactive: all other assays above

O=Nc1ccc(O)cc1
47.4 µM (active) and inactive: [13]
not listed: [5] | [18]
inactive: all other assays above

O=[N+]([O-])c1cccc(Cl)c1
67.4 µM (active) and inactive: [20]
not listed: [4] | [5] | [15]
inactive: all other assays above
